In PubChem BioAssay (EPA / NIEHS):
Records with an inconclusive call do not appear. Active and inactive are the calls of the source. The calls were made as follows: active = hit-call score of the fitted dose curve at least 0.9, where 1 is the maximum; inconclusive = response in the unintended direction; inactive = score below 0.9.

These compounds were tested against human Retinoid X Receptor beta (RXRb), RXRB (gene 6257) (UniProt P28702) (assay: ATG_RXRb_TRANS: Attagene TRANS-FACTORIAL HepG2 Assay for human Retinoid X Receptor beta (RXRb) (AID 2283013)).
Procedure: ATG_TRANS is a cell-based, multiplexed-readout assay that uses HepG2, a human liver cell line, with measurements taken at 24 hours after chemical dosing in a 24-well plate.ATG_RXRb_TRANS is one of 30 assay component(s) measured or calculated from the ATG_TRANS assay. It is designed to make measurements of mRNA induction, a form of inducible reporter, as detected with fluorescence intensity signals by Reverse transcription polymerase chain reaction (RT-PCR) and Capillary electrophoresis technology.Data from the assay component ATG_RXRb_TRANS was analyzed into 1 assay endpoint. This assay endpoint, ATG_RXRb_TRANS, was analyzed in the positive analysis fitting direction relative to DMSO as the negative control and baseline of activity. Using a type of inducible reporter, measures of mRNA for gain-of-signal activity can be used to understand the reporter gene at the transcription factor-level as they relate to the gene RXRB. Furthermore, this assay endpoint can be referred to as a primary readout, because this assay has produced multiple assay endpoints where this one serves a reporter gene function. To generalize the intended target to other relatable targets, this assay endpoint is annotated to the nuclear receptor intended target family, where the subfamily is non-steroidal.
Human liver HepG2 cells are transiently transfected with multiple reporter transcription units (MRTUs) in 6-well plates using FuGene 6 reagent (Roche; 3 ml FuGene/1 mg DNA). The MRTU constructs are regulated by a cis-regulating element (promoter). […] A major difference between the CIS and TRANS system is that in CIS activities of endogenous TFs are measured, whereas the TRANS assay evaluates changes in activities of exogenous, chimeric NR-Gal4 proteins. […] At the end of 24 hour incubation, total RNA was isolated using TriZol reagent (Invitrogen). The isolated RNA is then reverse-transcribed using oligo(dT) primer and Mo-MLV reverse transcriptase (Invitrogen) with DNAse I (Ambion) treatment for 30 min. The one-tenth of the produced cDNA was amplified by PCR using Taq DNA polymerase (Invitrogen) and two reporter sequence-specific primers. The PCR products were fluorescently labeled by primer extension with 6-arboxyfluorescein (6-FAM) 5'-labeled reporter sequence-specific primer (2 min at 95 C, 20 s at 68 C and 10 min at 72 C) and these products were digested with 5U of HpaI (New England Biolabs) for 2h at 37 C. The fragments were purified using Qiaquick PCR columns (Qiagen), analyzed on an ABI 3130xL genetic analyzer (Applied Biosystems) with peak positions identified by using a set of X-rhodamine (ROX)-labeled MapMarker1000 molecular weight standards (BioVentures). The raw capillary electrophoresis data was processed using Attagraph software (Attagene).

human Retinoid X Receptor beta (RXRb), RXRB (gene 6257), sequence (P28702 whole entry, looked up): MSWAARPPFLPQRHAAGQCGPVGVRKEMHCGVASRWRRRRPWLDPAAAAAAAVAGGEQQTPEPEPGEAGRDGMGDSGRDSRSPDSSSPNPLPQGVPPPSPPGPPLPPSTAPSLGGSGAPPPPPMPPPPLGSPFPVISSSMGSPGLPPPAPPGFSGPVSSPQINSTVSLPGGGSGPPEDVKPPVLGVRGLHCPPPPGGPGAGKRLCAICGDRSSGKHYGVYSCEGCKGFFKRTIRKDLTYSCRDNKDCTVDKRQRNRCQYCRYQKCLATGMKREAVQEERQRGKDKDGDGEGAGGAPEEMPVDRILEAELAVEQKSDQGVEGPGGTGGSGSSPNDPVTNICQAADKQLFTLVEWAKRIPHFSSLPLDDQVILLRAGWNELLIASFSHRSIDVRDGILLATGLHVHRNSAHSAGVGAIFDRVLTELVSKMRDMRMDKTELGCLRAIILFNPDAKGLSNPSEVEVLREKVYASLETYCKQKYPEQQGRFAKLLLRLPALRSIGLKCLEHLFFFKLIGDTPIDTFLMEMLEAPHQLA

outcome, inactive:
CN(C)c1ccc(O)c2c1C[C@H]1C[C@H]3[C@H](N(C)C)C(=O)C(C(N)=O)=C(O)[C@@]3(O)C(=O)C1=C2O
CCC(C)CCCC(C)(C)O (stereo not given)
CC1(C)[C@H]2CC[C@]1(C)[C@H](O)C2
c1ccc2[nH]ccc2c1
C=C(C)C(=O)OCCOC(=O)CC(C)=O
CCOC(=S)SSC(=S)OCC
COC(=O)OC
Nc1ccc(F)c([N+](=O)[O-])c1
CC1CCC2CC1C2(C)C (stereo not given)
CC(C)(C#N)c1cc(Cn2cncn2)cc(C(C)(C)C#N)c1
NC(=O)c1ccccc1Cl
O=C(O)c1snc(Cl)c1Cl
CC(=O)Nc1ccccc1O
CC(C)(N)CO
O=C(O)C[C@H](O)C[C@H](O)/C=C/c1c(C2CC2)nc2ccccc2c1-c1ccc(F)cc1
C=C(C)C(=O)OCc1ccccc1
CC[C@]12CCCN3CCc4c(n(c5ccccc45)[C@@](O)(C(=O)OC)C1)[C@@H]32
CCCCC[Si](OCC)(OCC)OCC
C=C[Si](OCC)(OCC)OCC
Cc1c(Cl)c(=O)oc2cc(O)ccc12
Fc1c(F)c(F)c(Br)c(F)c1F
O=C1O[C@@H]2[C@@H](O)[C@H](O)O[C@@H]2[C@H]1O
CC(C)(C)c1cc(CCC(=O)NN)cc(C(C)(C)C)c1O
Cc1ccc2n[nH]nc2c1
CCN(CC)CCOC(=O)c1ccc(N)cc1
CC1=CCC2C(C1)C2(C)C (stereo not given)
CCCCCCCCCCCCCCCC(=O)OC[C@H](O)[C@H]1OC(=O)C(O)=C1O
O=C(OCc1ccccc1)C(=O)OCc1ccccc1
CCc1ccc(C=O)cc1

AC50, active:
C=CC(C)(O)CCC=C(C)CCC=C(C)C (stereo not given) 27.3 µM
COc1c(Cl)c(Cl)c(Cl)c(Cl)c1Cl 6.22 µM
CCCC/C=C\CCCCCCCCCC=O 6.07 µM
CC(C)=CCCC(C)=CCCC(C)=CCO 28.1 µM
CCCCCCCCCCCCCC(=O)O 69.7 µM
Cc1ccc(C(C)C)cc1O 100 µM
CSc1nc(NC2CC2)nc(NC(C)(C)C)n1 22.7 µM
CCCCCCCCCCCCOCCO 33.4 µM
C=CCOc1nc(OCC=C)nc(OCC=C)n1 81 µM
Clc1ccc2c(c1)C(N1CCNCC1)=Nc1ccccc1O2 55.3 µM
BrC1CCC(Br)C(Br)CCC(Br)C(Br)CCC1Br (stereo not given) 8.67 µM
